Experimental data from paper PMC7862700, “An all-to-all approach to the identification of sequence-specific readers for epigenetic DNA modifications on cytosine”.

Assays:
Test in all cases: DAPPL (digital affinity profiling via proximity ligation, sequencing); 10 mM Tris-HCl pH 7.5, 50 mM NaCl, 1 mM DTT, 4% glycerol, room temperature, 30 min; GST-TFs on glutathione beads, 16-mer random dsDNA library, 0.1% formaldehyde crosslink after washing; high values mean tight binding
FLI1 = molecular target: T1, FLI1 (Homo sapiens, UniProt Q01543 1-452); details: protein: recombinant; tags: N-terminal GST; dsDNA, one strand shown
T1 sequence: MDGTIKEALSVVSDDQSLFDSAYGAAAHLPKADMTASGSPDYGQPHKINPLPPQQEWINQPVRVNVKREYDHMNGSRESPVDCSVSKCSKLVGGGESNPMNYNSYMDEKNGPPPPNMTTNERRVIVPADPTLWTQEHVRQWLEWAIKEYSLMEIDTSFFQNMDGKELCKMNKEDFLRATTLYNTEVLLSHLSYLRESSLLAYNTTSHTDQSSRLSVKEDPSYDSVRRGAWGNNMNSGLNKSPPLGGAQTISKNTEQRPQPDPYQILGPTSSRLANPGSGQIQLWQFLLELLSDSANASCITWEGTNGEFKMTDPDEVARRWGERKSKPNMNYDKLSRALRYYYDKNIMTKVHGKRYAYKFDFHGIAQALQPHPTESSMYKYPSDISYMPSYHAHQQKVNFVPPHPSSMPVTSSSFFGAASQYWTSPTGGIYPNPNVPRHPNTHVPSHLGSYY
Outline: (§1)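 Human transcription factors were made in yeast as GST fusions, captured on glutathione beads and barcoded with DNA. With a tag-only sample included, the pool was incubated with 200 nmole of a random double-stranded 16-mer DNA library in Tris/NaCl/DTT/glycerol buffer at room temperature for 30 min, then crosslinked with 0.1% formaldehyde after washing, ligated by proximity, amplified and sequenced. For binding signal, each hexamer's read frequency for a factor is divided by its frequency for the tag-only sample.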

ELK1 = molecular target: T2, ELK1 (Homo sapiens, UniProt P19419 1-428); details: protein: recombinant; tags: N-terminal GST; dsDNA, one strand shown
T2 sequence: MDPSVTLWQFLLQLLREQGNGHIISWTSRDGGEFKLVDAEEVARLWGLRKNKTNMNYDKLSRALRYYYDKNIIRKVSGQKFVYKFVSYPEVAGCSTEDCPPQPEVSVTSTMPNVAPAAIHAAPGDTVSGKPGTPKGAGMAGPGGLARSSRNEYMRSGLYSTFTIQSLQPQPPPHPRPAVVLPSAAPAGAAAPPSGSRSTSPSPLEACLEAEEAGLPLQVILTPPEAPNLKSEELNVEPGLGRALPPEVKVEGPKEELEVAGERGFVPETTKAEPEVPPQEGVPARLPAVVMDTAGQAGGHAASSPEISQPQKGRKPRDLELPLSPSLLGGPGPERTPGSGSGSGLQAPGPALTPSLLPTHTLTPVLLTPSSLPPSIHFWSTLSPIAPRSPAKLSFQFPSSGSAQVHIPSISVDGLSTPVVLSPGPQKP
Outline: as §1

GABPA = molecular target: T3, GABPA (Homo sapiens, UniProt Q06546 1-454); details: protein: recombinant; tags: N-terminal GST; dsDNA, one strand shown
T3 sequence: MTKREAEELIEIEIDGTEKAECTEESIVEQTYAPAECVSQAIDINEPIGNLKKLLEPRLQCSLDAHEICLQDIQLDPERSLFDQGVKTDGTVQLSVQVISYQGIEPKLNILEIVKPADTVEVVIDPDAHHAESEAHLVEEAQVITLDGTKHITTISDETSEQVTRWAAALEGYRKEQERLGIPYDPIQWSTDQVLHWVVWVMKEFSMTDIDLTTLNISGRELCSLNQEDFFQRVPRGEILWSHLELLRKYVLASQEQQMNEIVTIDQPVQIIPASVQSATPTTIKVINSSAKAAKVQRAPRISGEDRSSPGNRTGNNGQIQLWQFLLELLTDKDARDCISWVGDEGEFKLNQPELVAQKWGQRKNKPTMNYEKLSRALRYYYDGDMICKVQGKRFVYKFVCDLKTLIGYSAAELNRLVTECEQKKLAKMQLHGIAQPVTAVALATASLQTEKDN
Outline: as §1

ERG = molecular target: T4, ERG (Homo sapiens, UniProt P11308 1-479); details: protein: recombinant; tags: N-terminal GST; dsDNA, one strand shown
T4 sequence: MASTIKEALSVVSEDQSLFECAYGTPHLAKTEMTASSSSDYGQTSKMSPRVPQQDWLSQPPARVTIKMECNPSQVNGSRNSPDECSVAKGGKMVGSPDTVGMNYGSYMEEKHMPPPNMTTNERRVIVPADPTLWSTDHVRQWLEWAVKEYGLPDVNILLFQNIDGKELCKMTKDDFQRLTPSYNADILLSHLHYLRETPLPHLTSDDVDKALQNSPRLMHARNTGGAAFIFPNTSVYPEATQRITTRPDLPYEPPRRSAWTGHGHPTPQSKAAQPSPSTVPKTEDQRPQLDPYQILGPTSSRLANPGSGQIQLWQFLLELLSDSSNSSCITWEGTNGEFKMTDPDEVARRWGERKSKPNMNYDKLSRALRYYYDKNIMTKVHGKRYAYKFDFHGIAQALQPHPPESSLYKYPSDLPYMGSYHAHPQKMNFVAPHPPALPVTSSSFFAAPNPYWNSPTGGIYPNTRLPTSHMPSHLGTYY
Outline: as §1

ELF1 = ELF1 (Homo sapiens, UniProt P32519 1-619); details: protein: recombinant; tags: N-terminal GST; dsDNA, one strand shown
Outline: as §1

EHF = molecular target: T5, EHF (Homo sapiens, UniProt Q9NZC4 1-300); details: protein: recombinant; tags: N-terminal GST; dsDNA, one strand shown
T5 sequence: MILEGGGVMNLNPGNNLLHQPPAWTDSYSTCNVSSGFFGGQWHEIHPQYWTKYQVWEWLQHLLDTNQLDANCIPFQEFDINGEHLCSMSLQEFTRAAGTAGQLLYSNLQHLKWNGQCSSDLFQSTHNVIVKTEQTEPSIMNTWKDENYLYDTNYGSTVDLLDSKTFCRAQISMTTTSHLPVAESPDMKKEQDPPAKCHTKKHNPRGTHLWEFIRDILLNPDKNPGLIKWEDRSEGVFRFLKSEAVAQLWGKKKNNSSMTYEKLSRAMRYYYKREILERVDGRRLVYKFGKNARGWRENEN
Outline: as §1

SPI1 = SPI1 (Homo sapiens, UniProt P17947 1-270); details: protein: recombinant; tags: N-terminal GST; dsDNA, one strand shown
Outline: as §1

SPIB = SPIB (Homo sapiens, UniProt Q01892 1-262); details: protein: recombinant; tags: N-terminal GST; dsDNA, one strand shown
Outline: as §1

ELK3 = molecular target: T6, ELK3 (Homo sapiens, UniProt P41970 1-407); details: protein: recombinant; tags: N-terminal GST; dsDNA, one strand shown
T6 sequence: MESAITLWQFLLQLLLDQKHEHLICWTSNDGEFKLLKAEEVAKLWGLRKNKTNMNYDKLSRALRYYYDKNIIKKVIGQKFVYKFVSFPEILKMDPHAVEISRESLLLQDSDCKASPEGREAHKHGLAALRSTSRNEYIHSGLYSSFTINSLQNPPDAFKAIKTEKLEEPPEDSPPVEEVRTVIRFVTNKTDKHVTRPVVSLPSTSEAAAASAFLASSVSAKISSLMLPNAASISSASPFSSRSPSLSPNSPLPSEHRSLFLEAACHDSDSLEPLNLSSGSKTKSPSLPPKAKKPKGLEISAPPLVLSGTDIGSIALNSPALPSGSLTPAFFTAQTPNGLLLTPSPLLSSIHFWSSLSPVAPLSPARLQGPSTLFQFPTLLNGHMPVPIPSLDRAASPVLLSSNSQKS
Outline: as §1

FEV = molecular target: T7, FEV (Homo sapiens, UniProt Q99581 1-238); details: protein: recombinant; tags: N-terminal GST; dsDNA, one strand shown
T7 sequence: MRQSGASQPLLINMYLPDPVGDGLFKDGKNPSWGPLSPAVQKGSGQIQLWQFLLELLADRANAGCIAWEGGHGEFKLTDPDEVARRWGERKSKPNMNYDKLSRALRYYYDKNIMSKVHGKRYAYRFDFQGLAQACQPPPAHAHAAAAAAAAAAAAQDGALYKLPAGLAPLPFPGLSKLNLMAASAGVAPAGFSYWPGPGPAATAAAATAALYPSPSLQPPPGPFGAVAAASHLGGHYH
Outline: as §1

ETV5 = ETV5 (Homo sapiens, UniProt P41161 1-510); details: protein: recombinant; tags: N-terminal GST; dsDNA, one strand shown
Outline: as §1

HSF1 = HSF1 (Homo sapiens, UniProt Q00613 1-529); details: protein: recombinant; tags: N-terminal GST; chain copies: 3; dsDNA, one strand shown
Outline: as §1

SPIC = molecular target: T8, SPIC (Homo sapiens, UniProt Q8N5J4 1-248); details: protein: recombinant; tags: N-terminal GST; dsDNA, one strand shown
T8 sequence: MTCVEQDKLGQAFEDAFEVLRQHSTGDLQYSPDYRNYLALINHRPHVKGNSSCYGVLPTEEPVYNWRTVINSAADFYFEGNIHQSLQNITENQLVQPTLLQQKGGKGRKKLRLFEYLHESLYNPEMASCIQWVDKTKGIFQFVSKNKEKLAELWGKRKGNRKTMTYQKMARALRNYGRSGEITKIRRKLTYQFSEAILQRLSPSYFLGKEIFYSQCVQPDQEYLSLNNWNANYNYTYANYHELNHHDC
Outline: as §1

ELF4 = ELF4 (Homo sapiens, UniProt Q99607 1-663); details: protein: recombinant; tags: N-terminal GST; dsDNA, one strand shown
Outline: as §1

ELK4 = molecular target: T9, ELK4 (Homo sapiens, UniProt P28324-2 1-405); details: protein: recombinant; tags: N-terminal GST; dsDNA, one strand shown
T9 sequence: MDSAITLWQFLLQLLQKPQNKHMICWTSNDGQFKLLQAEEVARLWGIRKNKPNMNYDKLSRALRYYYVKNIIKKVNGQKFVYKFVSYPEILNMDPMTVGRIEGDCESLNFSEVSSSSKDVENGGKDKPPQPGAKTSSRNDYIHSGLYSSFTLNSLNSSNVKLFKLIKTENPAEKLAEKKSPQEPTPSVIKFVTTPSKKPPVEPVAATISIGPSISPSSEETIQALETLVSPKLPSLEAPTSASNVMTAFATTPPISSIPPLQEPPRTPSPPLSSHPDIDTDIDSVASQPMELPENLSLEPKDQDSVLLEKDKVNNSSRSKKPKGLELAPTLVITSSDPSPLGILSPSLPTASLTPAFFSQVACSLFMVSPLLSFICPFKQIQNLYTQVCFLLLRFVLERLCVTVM
Outline: as §1

ETV2 = molecular target: T10, ETV2 (Homo sapiens, UniProt O00321 1-342); details: protein: recombinant; tags: N-terminal GST; dsDNA, one strand shown
T10 sequence: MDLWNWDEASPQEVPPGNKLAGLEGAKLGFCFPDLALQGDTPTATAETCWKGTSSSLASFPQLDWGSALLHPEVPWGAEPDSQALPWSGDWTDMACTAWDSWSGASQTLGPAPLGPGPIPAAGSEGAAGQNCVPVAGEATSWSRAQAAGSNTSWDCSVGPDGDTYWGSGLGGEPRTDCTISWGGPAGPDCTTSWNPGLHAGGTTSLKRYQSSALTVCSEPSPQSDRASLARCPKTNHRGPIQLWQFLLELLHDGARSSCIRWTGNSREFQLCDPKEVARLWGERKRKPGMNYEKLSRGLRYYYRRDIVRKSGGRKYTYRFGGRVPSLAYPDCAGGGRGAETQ
Outline: as §1

ELF3 = molecular target: T11, ELF3 (Homo sapiens, UniProt P78545 1-371); details: protein: recombinant; tags: N-terminal GST; dsDNA, one strand shown
T11 sequence: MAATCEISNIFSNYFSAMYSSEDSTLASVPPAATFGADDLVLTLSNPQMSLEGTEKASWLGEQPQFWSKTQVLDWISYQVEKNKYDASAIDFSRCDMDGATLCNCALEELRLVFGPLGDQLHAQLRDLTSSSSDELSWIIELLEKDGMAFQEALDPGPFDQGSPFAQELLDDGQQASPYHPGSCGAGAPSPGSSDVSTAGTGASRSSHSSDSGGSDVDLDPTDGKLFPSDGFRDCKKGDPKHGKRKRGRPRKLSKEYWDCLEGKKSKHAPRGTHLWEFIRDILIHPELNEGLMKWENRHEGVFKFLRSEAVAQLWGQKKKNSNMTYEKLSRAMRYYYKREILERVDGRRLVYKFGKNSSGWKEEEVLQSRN
Outline: as §1

CRX = CRX (Homo sapiens, UniProt O43186 1-299); details: protein: recombinant; tags: N-terminal GST; dsDNA, one strand shown
Outline: as §1

ETV1 = ETV1 (Homo sapiens, UniProt P50549 1-477); details: protein: recombinant; tags: N-terminal GST; dsDNA, one strand shown
Outline: as §1

Chain of ELF4 (Q99607 whole entry): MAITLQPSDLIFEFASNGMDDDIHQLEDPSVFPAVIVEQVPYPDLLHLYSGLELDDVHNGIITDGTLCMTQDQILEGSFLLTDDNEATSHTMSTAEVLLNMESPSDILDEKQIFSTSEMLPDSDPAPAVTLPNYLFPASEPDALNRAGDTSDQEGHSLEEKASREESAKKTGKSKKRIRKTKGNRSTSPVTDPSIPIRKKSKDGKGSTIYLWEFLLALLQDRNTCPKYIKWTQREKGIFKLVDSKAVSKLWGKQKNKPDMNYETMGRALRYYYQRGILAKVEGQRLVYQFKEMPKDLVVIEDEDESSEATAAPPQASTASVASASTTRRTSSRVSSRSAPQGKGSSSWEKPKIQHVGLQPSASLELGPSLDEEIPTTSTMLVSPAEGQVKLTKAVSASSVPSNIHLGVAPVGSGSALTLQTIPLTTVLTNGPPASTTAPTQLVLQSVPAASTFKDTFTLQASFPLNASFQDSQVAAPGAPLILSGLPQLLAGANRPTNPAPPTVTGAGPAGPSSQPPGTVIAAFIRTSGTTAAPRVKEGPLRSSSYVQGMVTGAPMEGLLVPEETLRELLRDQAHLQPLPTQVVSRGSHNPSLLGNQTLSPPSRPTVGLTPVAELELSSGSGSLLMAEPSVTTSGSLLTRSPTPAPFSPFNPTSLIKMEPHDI
Chain of CRX (O43186 whole entry): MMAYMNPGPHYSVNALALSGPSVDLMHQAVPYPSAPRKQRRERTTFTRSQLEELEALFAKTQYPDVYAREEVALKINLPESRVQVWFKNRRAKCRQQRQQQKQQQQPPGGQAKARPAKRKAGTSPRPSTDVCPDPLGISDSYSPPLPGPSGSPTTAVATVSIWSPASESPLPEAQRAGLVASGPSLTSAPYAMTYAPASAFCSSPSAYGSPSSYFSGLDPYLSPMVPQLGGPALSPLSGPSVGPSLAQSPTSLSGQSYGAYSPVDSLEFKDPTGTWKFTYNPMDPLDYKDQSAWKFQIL
Chain of ETV5 (P41161 whole entry): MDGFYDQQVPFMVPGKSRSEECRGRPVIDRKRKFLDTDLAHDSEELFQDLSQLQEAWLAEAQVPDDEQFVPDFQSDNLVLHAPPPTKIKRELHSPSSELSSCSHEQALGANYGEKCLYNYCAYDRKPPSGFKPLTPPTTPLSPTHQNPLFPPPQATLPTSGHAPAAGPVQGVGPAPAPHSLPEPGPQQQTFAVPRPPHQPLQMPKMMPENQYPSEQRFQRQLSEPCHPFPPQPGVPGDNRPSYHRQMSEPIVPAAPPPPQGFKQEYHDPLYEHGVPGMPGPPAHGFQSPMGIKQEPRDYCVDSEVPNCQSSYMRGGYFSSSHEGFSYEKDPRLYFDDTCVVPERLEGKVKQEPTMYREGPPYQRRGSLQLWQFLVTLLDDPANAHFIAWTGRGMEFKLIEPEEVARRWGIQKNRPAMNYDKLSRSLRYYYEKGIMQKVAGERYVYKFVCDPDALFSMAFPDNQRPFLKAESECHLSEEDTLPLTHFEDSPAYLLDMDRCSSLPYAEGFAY
Chain of SPIB (Q01892 whole entry): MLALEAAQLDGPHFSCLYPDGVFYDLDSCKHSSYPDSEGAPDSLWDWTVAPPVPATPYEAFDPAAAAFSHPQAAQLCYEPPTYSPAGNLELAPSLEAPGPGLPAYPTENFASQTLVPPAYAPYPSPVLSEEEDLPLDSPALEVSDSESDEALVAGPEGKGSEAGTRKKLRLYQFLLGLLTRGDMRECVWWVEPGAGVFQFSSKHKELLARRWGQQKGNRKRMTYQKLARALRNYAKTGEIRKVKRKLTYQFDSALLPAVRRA
Chain of HSF1 (Q00613 whole entry): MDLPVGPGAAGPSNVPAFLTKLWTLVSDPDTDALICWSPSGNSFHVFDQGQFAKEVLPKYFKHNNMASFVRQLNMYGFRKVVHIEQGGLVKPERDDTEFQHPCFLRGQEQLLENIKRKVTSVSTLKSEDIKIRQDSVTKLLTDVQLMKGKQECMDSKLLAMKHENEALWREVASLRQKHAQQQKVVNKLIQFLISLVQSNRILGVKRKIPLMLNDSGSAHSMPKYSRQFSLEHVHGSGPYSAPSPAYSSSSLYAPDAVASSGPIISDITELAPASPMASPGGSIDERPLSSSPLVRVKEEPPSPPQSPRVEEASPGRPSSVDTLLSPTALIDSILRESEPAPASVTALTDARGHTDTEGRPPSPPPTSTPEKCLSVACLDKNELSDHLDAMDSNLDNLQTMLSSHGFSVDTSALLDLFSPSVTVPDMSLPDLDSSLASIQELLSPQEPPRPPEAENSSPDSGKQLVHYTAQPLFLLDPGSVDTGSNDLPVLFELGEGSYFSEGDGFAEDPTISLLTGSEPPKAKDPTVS
Chain of ELF1 (P32519 whole entry): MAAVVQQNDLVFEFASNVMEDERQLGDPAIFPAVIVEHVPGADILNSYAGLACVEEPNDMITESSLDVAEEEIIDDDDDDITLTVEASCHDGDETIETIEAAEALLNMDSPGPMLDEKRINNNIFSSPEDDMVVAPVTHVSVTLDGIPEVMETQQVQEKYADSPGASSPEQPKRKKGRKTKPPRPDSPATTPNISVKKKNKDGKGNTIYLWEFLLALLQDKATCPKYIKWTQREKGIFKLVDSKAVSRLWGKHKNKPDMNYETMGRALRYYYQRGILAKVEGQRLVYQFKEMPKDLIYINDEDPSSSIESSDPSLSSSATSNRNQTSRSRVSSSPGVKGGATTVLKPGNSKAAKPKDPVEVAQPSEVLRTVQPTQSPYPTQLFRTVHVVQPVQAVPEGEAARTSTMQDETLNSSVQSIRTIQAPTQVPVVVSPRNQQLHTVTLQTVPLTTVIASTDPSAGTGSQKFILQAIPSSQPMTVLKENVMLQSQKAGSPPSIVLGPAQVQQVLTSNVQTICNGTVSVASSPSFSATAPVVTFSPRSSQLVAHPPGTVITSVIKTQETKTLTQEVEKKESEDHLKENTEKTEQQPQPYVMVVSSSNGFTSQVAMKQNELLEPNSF
Chain of ETV1 (P50549 whole entry): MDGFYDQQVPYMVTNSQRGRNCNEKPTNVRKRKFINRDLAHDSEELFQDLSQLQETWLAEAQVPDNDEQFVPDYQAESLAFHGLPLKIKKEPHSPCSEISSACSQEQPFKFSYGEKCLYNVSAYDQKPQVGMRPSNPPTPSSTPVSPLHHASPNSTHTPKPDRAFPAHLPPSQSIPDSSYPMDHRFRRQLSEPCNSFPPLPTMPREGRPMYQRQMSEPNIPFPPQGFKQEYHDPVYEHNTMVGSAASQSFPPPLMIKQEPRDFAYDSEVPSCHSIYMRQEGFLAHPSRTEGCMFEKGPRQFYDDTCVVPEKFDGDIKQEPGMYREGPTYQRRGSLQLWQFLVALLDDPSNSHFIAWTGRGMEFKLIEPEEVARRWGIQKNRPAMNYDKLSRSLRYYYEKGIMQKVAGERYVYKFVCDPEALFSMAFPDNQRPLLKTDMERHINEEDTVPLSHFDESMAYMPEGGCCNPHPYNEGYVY

Sequence: TGTACT
- binding signal (FLI1): 1.28 fold enrichment (6-mer frequency, TF over GST control)
- binding signal (ELK1): 1.44 fold enrichment (6-mer frequency, TF over GST control)
- binding signal (GABPA): 1.24 fold enrichment (6-mer frequency, TF over GST control)
- binding signal (ERG): 1.24 fold enrichment (6-mer frequency, TF over GST control)
- binding signal (ELF1): 1.35 fold enrichment (6-mer frequency, TF over GST control)
- binding signal (EHF): 1.3 fold enrichment (6-mer frequency, TF over GST control)
- binding signal (SPI1): 1.25 fold enrichment (6-mer frequency, TF over GST control)
- binding signal (SPIB): 1.21 fold enrichment (6-mer frequency, TF over GST control)
- binding signal (ELK3): 1.35 fold enrichment (6-mer frequency, TF over GST control)
- binding signal (FEV): 1.41 fold enrichment (6-mer frequency, TF over GST control)
- binding signal (ETV5): 1.34 fold enrichment (6-mer frequency, TF over GST control)
- binding signal (HSF1): 1.18 fold enrichment (6-mer frequency, TF over GST control)
- binding signal (SPIC): 1.18 fold enrichment (6-mer frequency, TF over GST control)
- binding signal (ELF4): 1.29 fold enrichment (6-mer frequency, TF over GST control)
- binding signal (ELK4): 1.2 fold enrichment (6-mer frequency, TF over GST control)
- binding signal (ETV2): 1.3 fold enrichment (6-mer frequency, TF over GST control)
- binding signal (ELF3): 1.23 fold enrichment (6-mer frequency, TF over GST control)
- binding signal (CRX): 1.15 fold enrichment (6-mer frequency, TF over GST control)
- binding signal (ETV1): 1.34 fold enrichment (6-mer frequency, TF over GST control)
